High-throughput results (PubChem)
The list is not random: actives were taken first. Their share in the collection is about 12%.
Shiga inhibitor: A qHTS for Small Molecule Inhibitors of Shiga Toxin; Vero cells, Shiga toxin protein synthesis inhibition reporter; inhibition, % at 38.7 µM; 290,000 compounds, 9.2% hits; AID 2315, 2010; in the data active means inhibition mostly above about 28%, no sharp cut-off; inactive means mostly below about 43%
Marburg entry inh: qHTS for inhibitors of binding or entry into cells for Marburg Virus. Marburg virus pseudotyped entry inhibition, cell reporter. Potency, µM (series often up to 37.8 µM), hits mostly inhibitors. 300,000 compounds, 1.8% hits. AID 540276, 2011; calls by dose curve; tested in HEK293 cells
LASV entry inh: qHTS for Inhibitors of binding or entry into cells for Lassa Virus; Lassa virus pseudotype entry inhibition, cell reporter; Potency, µM (top dose mostly 37.9 µM), hits mostly inhibitors; 300,000 compounds, 1.2% hits; AID 540256, 2011; calls by dose curve; tested in HEK293 cells; further: nearly all actives have a fitted effect of over 50% in size
Cycloheximide cs: Cycloheximide Counterscreen for Small Molecule Inhibitors of Shiga Toxin | cell reporter, cycloheximide protein synthesis inhibition counterscreen | AID 2314, 2010 | max response, % | 300,000 compounds, 12% hits; in the data active means max response mostly above about 13%, no sharp cut-off; inactive means mostly below about 14%; further: read at 38.3 µM for the half of the compounds with a filed dose
Of the large screens only hits and unclear results are named; the others gave an inactive call.

COc1ccc(CCn2c(C)cc(C(=O)CSc3nnnn3-c3ccccc3)c2C)cc1	Marburg entry inh inconclusive
CCc1ccc(-c2cn3nc(-c4ccccc4)cnc3n2)cc1	Shiga inhibitor 63.8, Cycloheximide cs 24.6 (no result: Marburg entry inh, LASV entry inh)
CC/C(=N\NC(=O)c1ccccc1O)c1c(O)n(C2CCCCC2)c(=O)[nH]c1=O	Shiga inhibitor 52, Cycloheximide cs 23 (no result: Marburg entry inh, LASV entry inh)
Cc1ccc(OCC(=O)NNC(=O)c2ccoc2C)c(Br)c1	LASV entry inh inconclusive
COc1ccc(-c2noc(CCc3ccccc3)n2)cc1	Shiga inhibitor 88, LASV entry inh inconclusive, Cycloheximide cs 23
CCOC(=O)C1CCN(C(=O)CSc2n[nH]c(-c3ccc(OC)cc3)n2)CC1	none (no result: Shiga inhibitor, Marburg entry inh, Cycloheximide cs)
Cc1ccc(-c2nn(C)c(=O)c3ccccc23)cc1CNC(=O)/C=C/c1ccccc1	Marburg entry inh inconclusive, LASV entry inh 20.6µM
Cc1[nH]cnc1C(=O)N/N=C/c1c(Cl)cccc1Cl	Marburg entry inh inconclusive, Cycloheximide cs 36
CCCCOc1ccc(CN(CCO)CCO)cc1[N+](=O)[O-]	Shiga inhibitor 125, Cycloheximide cs 50
CCNC(=S)NNC(=O)c1ccccn1	Marburg entry inh inconclusive, LASV entry inh inconclusive
COc1ccc(/C=C/C(=O)Nc2ccccc2C(F)(F)F)cc1OC	LASV entry inh inconclusive
CCOC(=O)c1c(NC(=O)CN2C(=O)C(=O)N(CC(C)C)C2=O)sc(C)c1CC	none (no result: Shiga inhibitor, Cycloheximide cs)
CNC(=O)c1c(Br)cnn1-c1ccc(C)cc1	Shiga inhibitor 42, Cycloheximide cs 35
CC(=O)NC(Cc1ccc(N(CCCl)CCCl)cc1)C(=O)O (centres undefined)	Marburg entry inh inconclusive
C=CCN=C1CCCc2c1[nH]c1ccc(C)cc21	Shiga inhibitor 50.1, Cycloheximide cs 30.1 (no result: Marburg entry inh, LASV entry inh)
CN(C)C(=O)c1cc(C(=O)c2ccc(F)cc2C(F)(F)F)c[nH]1	Marburg entry inh inconclusive
Cc1ccc(OCC(=O)Nc2ccc(S(=O)(=O)N3CCCCC3)cc2)c([N+](=O)[O-])n1	none
O=[N+]([O-])c1ccc2nc(-c3ccc(Cl)cc3)[nH]c2c1	Shiga inhibitor active, Marburg entry inh inconclusive, LASV entry inh inconclusive, Cycloheximide cs 91.5
COc1cc(C(C#N)N2CCC(c3ccccc3)=N2)ccc1O (centres undefined)	Shiga inhibitor 91, Cycloheximide cs 25
CCCC1CC(C)(C(=O)CSc2n[nH]c(-c3ccccc3)n2)OC1=O (centres undefined)	LASV entry inh inconclusive
Cc1noc(C)c1-c1ccc2ncnc(NCc3ccccc3Cl)c2c1	none (no result: Marburg entry inh, LASV entry inh)
COC(=O)C1=C(SC)N(c2ccccc2)C(c2ccccc2)CC1=O (centres undefined)	none
CCn1c(/C=C/c2cc[n+](C)cc2)nc2ccccc21	none
COC(=O)c1ccc(CNC(=O)C2CCC(=O)N(C3CCCCCC3)C2)cc1 (centres undefined)	none (no result: Marburg entry inh, LASV entry inh)
O=C(/C=C/c1ccccc1)c1ccccn1	Shiga inhibitor 83.8, Cycloheximide cs 38.1
CCOC(=O)CN1C(=O)CC(c2ccccc2)C1=O (centres undefined)	none
COc1cc(C(C)C)c2c(c1)S(=O)(=O)N(COc1cc(=O)n3cccc(OCCN4CCCCC4)c3n1)C2=O	none (no result: Marburg entry inh, LASV entry inh)
COC(=O)c1ccccc1NC(=O)CN(c1ccc(OC)cc1)S(C)(=O)=O	none
COc1ccccc1CCC(=O)Oc1ccc(C#N)cc1OC	none
COc1ccc(-c2csc(Nc3cc(C)ccn3)n2)cc1C	Shiga inhibitor 120, Cycloheximide cs 62 (no result: Marburg entry inh, LASV entry inh)
N#CCCCN1C(=O)C(=C(C#N)C#N)c2ccccc21	none (no result: Marburg entry inh, LASV entry inh)
Cc1cnc(NC(=O)CCc2ccccc2)s1	Cycloheximide cs 25 (no result: Shiga inhibitor, Marburg entry inh, LASV entry inh)
Cc1nc2ccccc2c(=O)n1/N=C/c1ccc([N+](=O)[O-])o1	Shiga inhibitor 56, Cycloheximide cs 34 (no result: Marburg entry inh, LASV entry inh)
O=C(NCc1cccnc1)c1cc(S(=O)(=O)N2CCCCC2)ccc1Cl	none
CCOc1ccccc1C1c2[nH]c3ccccc3c2C[C@H]2C(=O)N(C3CC3)CC(=O)N12 (some centres undefined)	none (no result: Marburg entry inh, LASV entry inh)
O=C(Nc1nnc(-c2ccc3c(c2)OCCO3)o1)C1CCCCC1	Shiga inhibitor 131, LASV entry inh inconclusive, Cycloheximide cs 43
CCOC(=O)c1ccc(NC(=O)Cn2nnc3ccccc32)cc1	Shiga inhibitor 92, Cycloheximide cs 32
CCN(C(=O)Cn1nc(Cc2ccncc2)c2ccccc2c1=O)c1cccc(C(F)(F)F)c1	none (no result: Shiga inhibitor, Cycloheximide cs)
Cc1ccc(C(C)C)c(OCc2n[nH]c(=S)o2)c1	none
C#CC(=O)N(c1ccc(OC)c(OC)c1)C(C(=O)NC1CCCC1)c1cccs1 (centres undefined)	Marburg entry inh 3.5µM, LASV entry inh 7.9µM
CCOC(=O)CC1CCCCN1C(=O)c1ccc2oc(CCc3ccccc3)nc2c1 (centres undefined)	Shiga inhibitor 34.4, Cycloheximide cs 17.1 (no result: Marburg entry inh, LASV entry inh)
O=C(NCc1ccc(F)cc1)c1nc(-c2cccs2)no1	LASV entry inh inconclusive
Cc1ccc(/C=C2/SC(=Nc3ccc(F)cc3)NC2=O)s1	LASV entry inh inconclusive
O=C(CN1CCN(c2ccc(C(F)(F)F)cn2)CC1)NCc1ccc2c(c1)OCO2	LASV entry inh inconclusive
CC(C)N1CCc2c(sc(NC(=O)c3ccc([N+](=O)[O-])o3)c2C(N)=O)C1	Cycloheximide cs 28 (no result: Marburg entry inh, LASV entry inh)
CC[C@@]1(O)C(=O)OCc2c1cc1n(c2=O)-c2cc3ccccc3nc2C1	none (no result: Marburg entry inh, LASV entry inh)
CS(=O)(=O)c1ccc2nc(NC(=O)c3cccc(NS(=O)(=O)c4ccc(F)c(F)c4)c3)sc2c1	LASV entry inh inconclusive, Cycloheximide cs 19
CCCCCc1ccnc(CC(=O)c2ccc(OC)cc2)c1	Marburg entry inh inconclusive (no result: Shiga inhibitor, Cycloheximide cs)
COc1ccc(C(=O)/C=C/Nc2ccc(S(N)(=O)=O)cc2)cc1OC	Cycloheximide cs 14.0
CCOc1ccc(CNC(=O)C(=O)c2cn(CC(=O)N3CCOCC3)c3ccccc23)cc1OC	Cycloheximide cs 10.1
COc1ccc(C(=Cc2cc(OC)c(OC)cc2[N+](=O)[O-])C(=O)O)cc1	none (no result: Shiga inhibitor, Cycloheximide cs)
Cc1cccc(OCC(=O)Nc2ccc(NC(=O)c3ccccc3)cc2)c1	none
O=C(CSc1ccc2ccccc2n1)N/N=C/c1ccc(O)cc1	Cycloheximide cs 11.4 (no result: Marburg entry inh, LASV entry inh)
O=C(Nc1ccc(N2CCOCC2)cc1)c1cc(-n2cnnc2)ccc1Cl	none
COc1ccc(S(=O)(=O)N2CCN(C(=O)c3ccco3)CC2)cc1C(C)(C)C	none (no result: Shiga inhibitor, Marburg entry inh, LASV entry inh)
COC(=O)c1ccccc1NC(=O)Nc1ncccc1C	none (no result: Marburg entry inh, LASV entry inh)
Cc1ccc([N+](=O)[O-])cc1NC(=S)NC(=O)CC(C)(C)C	none
S=C(NCc1ccco1)Nc1ccc(Oc2ccccc2)cc1	Cycloheximide cs 34.4 (no result: Marburg entry inh, LASV entry inh)
O=C(COC(=O)c1ccc(Br)o1)Nc1cccc(S(=O)(=O)N2CCCCC2)c1	none (no result: Shiga inhibitor, Cycloheximide cs)
CN(C)c1ccc(C(=S)N2CCN(c3ccccc3)CC2)cc1	Cycloheximide cs 25
O=C(NCCC1=CCCCC1)C1CCN(C(=O)c2ccc(Cl)cc2)CC1	Shiga inhibitor 67, Cycloheximide cs 31
CC1(C)CC(=O)C(C(N)=NC(=O)c2ccc([N+](=O)[O-])cc2)=C(O)C1	Cycloheximide cs 18 (no result: LASV entry inh)
NC(=O)c1sc2nc3c(cc2c1N)CCC3	Shiga inhibitor 48, Cycloheximide cs 22 (no result: Marburg entry inh, LASV entry inh)
COc1cccc(OCc2nc3ncc(Br)cc3[nH]2)c1	Marburg entry inh inconclusive, Cycloheximide cs 17
CCOc1ccc(N(CC(=O)Nc2cccc(C)c2)S(C)(=O)=O)cc1	Shiga inhibitor 86, Marburg entry inh inconclusive, LASV entry inh inconclusive, Cycloheximide cs 54
Cc1cccc(NC(=S)NCCc2ccccc2)c1C	Marburg entry inh inconclusive
COc1ccc(-c2noc(N3CCN(c4cccc(C)c4C)CC3)n2)cc1OC	none (no result: Shiga inhibitor, Marburg entry inh, Cycloheximide cs)
CCSc1nnc(NC(=O)c2nc(S(=O)(=O)Cc3ccc(F)cc3)ncc2Cl)s1	Shiga inhibitor 75, LASV entry inh inconclusive, Cycloheximide cs 50
Cc1ccc(OC(=O)c2ccc([N+](=O)[O-])cc2Cl)cn1	none (no result: Marburg entry inh, LASV entry inh)
